Laboratory results: PubChem BioAssay (Tox21)
Inconclusive results are not listed. Calls of active or inactive are those of the source. Unless noted, calls follow the shape of the dose curve; as a rule, active = well fitted curve in the direction sought with a large enough effect in the repeat runs; inconclusive = weak or mixed curves; inactive = no such curve, though single readings can be large; an effect the other way counts as inactive or inconclusive.

Legend:
[1] = qHTS assay for small molecule agonists of the p53 signaling pathway (AID 651631; calls by dose curve; also: nearly all actives have a fitted effect of over 15% in size)
Method in brief: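 We treat p53RE-bla HCT-116 cells with compounds for 16 h at 37 °C, add LiveBLAzer B/G FRET substrate for 2 h at room temperature, and measure fluorescence intensity.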

[2] = qHTS assay for small molecules that induce genotoxicity in human embryonic kidney cells expressing luciferase-tagged ATAD5 (AID 651632); also: nearly all actives have a fitted effect of over 15% in size
Method in brief: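 ATAD5-luc HEK293T, 2,000 cells/well; cpd or DMSO pin-transferred; 16 hr, 37C/5% CO2; Amplite 30 min RT; luminescence.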

[3] = qHTS assay for small molecule agonists of the p53 signaling pathway - cell viability (AID 651633; calls by dose curve;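 also: p53RE-bla HCT reporter cells with a stable beta-lactamase p53 reporter; series mostly up to about 83 µM; nearly all actives have a fitted effect of over 30% in size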)
Method in brief: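 p53RE-bla cells were treated with compound for 16 hours at 37 C. Cytotoxicity was then measured as CellTiter-Glo luminescence after 30 min at room temperature.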

[4] = qHTS assay for small molecules that induce genotoxicity in human embryonic kidney cells expressing luciferase-tagged ATAD5 - cell viability (AID 651634; calls by dose curve; also: nearly all actives have a fitted effect of over 25% in size)
Method in brief: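 Fluorescence from CellTiter-Fluor, reporting protease activity within live cells, served as the viability read-out. HEK293T cells carrying luciferase-tagged ATAD5 had been treated with compound for 15.5 hr at 37C.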

[5] = qHTS assay for small molecule disruptors of the mitochondrial membrane potential - cell viability (AID 720634; calls by dose curve;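 also: human HepG2 liver cancer cells; series mostly up to about 83 µM; nearly all actives have a fitted effect of over 20% in size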)
Method in brief: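 Cells: HepG2, 2,000/well, attached overnight. Compound 1 hr, 37 C/5% CO2. +m-MPI dye, +CellTiter-Glo 30 min RT. Readout: luminescence (ATP).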

[6] = qHTS assay to test for compound auto fluorescence at 590 nm (red) in HepG2 cells (AID 720674)
Method in brief: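 Seeding: 2,000 HepG2 cells/well, MEM/10% FBS, overnight 37 C. Dosing: compound vs DMSO. Incubation: 1 hr, 37 C, 5% CO2. Read: fluorescence 540 ex/590 em, Rose Bengal sodium as red reference.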

[7] = qHTS assay to test for compound auto fluorescence at 535 nm (green) in HepG2 cells (AID 720675)
[8] = qHTS assay to test for compound auto fluorescence at 460 nm (blue) in HEK293 cells (AID 720678)
Method in brief: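 Triamterene serves as the blue fluorophore standard. Compound signal at 405/460 nm is read in HEK293 wells (2,000 cells, 10% dialyzed FBS) after overnight treatment at 37C.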

[9] = qHTS assay to test for compound auto fluorescence at 590 nm (red) in HEK293 cells (AID 720679)
Method in brief: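 We plated HEK293 cells in 10% dialyzed FBS medium, let them adhere for 4-5 hr, then added 23 nL compound. Overnight at 37C and 5% CO2 preceded fluorescence measurement at 540/590nm.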

[10] = qHTS assay to test for compound auto fluorescence at 535 nm (green) in HEK293 cells (AID 720680)
[11] = qHTS assay to test for compound auto fluorescence at 460 nm (blue) in HEK293 cell free culture (AID 720681)
Method in brief: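 Compounds were added to cell-free DMEM with 10% FBS and fluorescence read directly. The blue channel used 405 nm excitation and 460 nm emission, with triamterene as the reference fluorophore.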

[12] = qHTS assay to test for compound auto fluorescence at 535 nm (green) in HEK293 cell free culture (AID 720682)
Method in brief: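 Green-channel intensity (Ex/Em 485/535 nm) was recorded from compound-treated wells containing only DMEM with 10% FBS. Fluorescein provided the equivalency standard.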

[13] = qHTS assay to test for compound auto fluorescence at 590 nm (red) in HEK293 cell free culture (AID 720683)
Method in brief: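 Cell-free wells of DMEM with 10% FBS received compound, and intrinsic fluorescence was read at excitation/emission 540/590 nm. Values expressed as equivalence to Rose Bengal sodium.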

[14] = qHTS assay to test for compound auto fluorescence at 590 nm (red) in HepG2 cell free culture (AID 720684)
Method in brief: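 Compounds are added to culture medium (MEM, 10% FBS) lacking cells, then fluorescence is read at excitation 540 nm, emission 590 nm, with Rose Bengal sodium as the equivalency standard.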

[15] = qHTS assay to test for compound auto fluorescence at 460 nm (blue) in HepG2 cell free culture (AID 720685)
Method in brief: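 Compound (23 nL) or DMSO pinned into cell-free MEM with 10% FBS; blue fluorescence read at 405/460 nm excitation/emission, expressed as auto-fluorescence equivalency to triamterene.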

[16] = qHTS assay to test for compound auto fluorescence at 535 nm (green) in HepG2 cell free culture (AID 720686)
[17] = qHTS assay to test for compound auto fluorescence at 460 nm (blue) in HepG2 cells (AID 720687)
Method in brief: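 HepG2 cells in MEM with 10% FBS, attached overnight at 37 C, were exposed to compound or DMSO for 1 hr at 37 C, 5% CO2. Blue fluorescence was read at 405/460 nm, with triamterene as reference fluorophore.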

[18] = target: Glucocorticoid receptor (Homo sapiens) (UniProt P04150); assay: qHTS assay to identify small molecule agonists of the glucocorticoid receptor (GR) signaling pathway (AID 720691; active = well fitted activation curve with a large enough effect in the signal ratio in the repeat runs, not every such curve was filed as active; the % refers to the signal ratio)
Sequence of Glucocorticoid receptor (Homo sapiens) (P04150 whole entry, looked up): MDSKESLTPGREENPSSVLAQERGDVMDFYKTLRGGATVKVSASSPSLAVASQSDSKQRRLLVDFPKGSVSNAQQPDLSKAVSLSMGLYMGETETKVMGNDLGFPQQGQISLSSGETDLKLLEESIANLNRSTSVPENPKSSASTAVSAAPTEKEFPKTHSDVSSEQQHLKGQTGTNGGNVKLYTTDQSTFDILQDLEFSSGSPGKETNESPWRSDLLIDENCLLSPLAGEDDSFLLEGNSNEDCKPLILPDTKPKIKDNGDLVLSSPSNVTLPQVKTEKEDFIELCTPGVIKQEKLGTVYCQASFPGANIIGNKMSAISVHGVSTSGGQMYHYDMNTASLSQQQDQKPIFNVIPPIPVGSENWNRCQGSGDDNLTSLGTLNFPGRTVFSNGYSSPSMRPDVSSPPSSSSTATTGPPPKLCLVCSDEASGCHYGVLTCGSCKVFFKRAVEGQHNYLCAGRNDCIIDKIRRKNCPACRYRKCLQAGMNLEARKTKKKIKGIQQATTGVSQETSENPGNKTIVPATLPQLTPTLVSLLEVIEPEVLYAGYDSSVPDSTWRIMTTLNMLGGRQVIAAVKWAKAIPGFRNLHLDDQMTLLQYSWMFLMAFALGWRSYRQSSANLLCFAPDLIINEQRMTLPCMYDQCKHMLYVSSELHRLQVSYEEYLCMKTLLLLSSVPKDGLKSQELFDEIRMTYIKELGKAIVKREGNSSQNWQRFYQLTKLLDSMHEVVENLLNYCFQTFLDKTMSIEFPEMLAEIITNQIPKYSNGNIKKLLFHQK
Method in brief: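 Fluorescence intensity from LiveBLAzer B/G FRET substrate (2 h, room temperature) reports beta-lactamase expression driven by the glucocorticoid response element in GR-bla HeLa cells after 18 h compound exposure at 37 C.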

[19] = target: Glucocorticoid receptor (Homo sapiens) (UniProt P04150); assay: qHTS assay to identify small molecule antagonists of the glucocorticoid receptor (GR) signaling pathway (AID 720692; active = well fitted inhibition curve with a large enough effect in the signal ratio in the repeat runs, not every such curve was filed as active; the % refers to the signal ratio)
Method in brief: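 HeLa GR-bla cells; cmpd + dex 5 nM final, 18 h 37 C; LiveBLAzer B/G FRET substrate 2 h RT; fluorescence intensity read. Antagonist mode, qHTS.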

[20] = qHTS assay for small molecule disruptors of the mitochondrial membrane potential (AID 720635)
Method in brief: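 HepG2 cells exposed to compound 1 hr at 37C, then Mito-MPS dye 30 min. Ratio read of aggregate (540/590 nm) versus monomer (490/535 nm) fluorescence.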
% is scaled to controls: 0 for no effect and ±100 for the full control effect.

CC(=O)C1CCCCC1=O (stereo unspecified)
inactive: Potency [1] | Potency [2] | Potency [3] | Potency [4] | outcome [5] | outcome [6] | outcome [7] | outcome [8] | outcome [9] | outcome [10] | outcome [11] | outcome [12] | outcome [13] | outcome [14] | outcome [15] | outcome [16] | outcome [17] | Potency [18] | Potency [19]

CC1=NS(=O)(=O)c2cc(Cl)ccc2N1
inactive: Potency [1] | Potency [2] | Potency [3] | Potency [4] | outcome [5] | Potency [20] | outcome [7] | outcome [8] | outcome [9] | outcome [10] | outcome [11] | outcome [12] | outcome [13] | outcome [14] | outcome [15] | outcome [16] | outcome [17] | Potency [18] | Potency [19]

COc1cc(C)nc(-n2nc(C)cc2OC)n1
inactive: Potency [1] | Potency [2] | Potency [3] | Potency [4] | outcome [5] | Potency [20] | fluorescence, relative to Rose Bengal [6] -0.559% [at 18.6 µM] | fluorescence, % of fluorescein control [7] 0.0331% [at 18.6 µM] | fluorescence, % of fluorescent control [9] -0.0061% [at 18.6 µM] | fluorescence, % of fluorescein [10] -0.0757% [at 18.6 µM] | activity change [12] -0.0111% [at 18.6 µM] | fluorescence, % of fluorescent control [13] 0.134% [at 18.6 µM] | fluorescence, % of Rose Bengal [14] -0.183% [at 18.6 µM] | fluorescence, % of fluorescent control [15] -0.138% [at 18.6 µM] | fluorescence, % of fluorescent control [17] -0.112% [at 18.6 µM] | Potency [18] | Potency [19]

CCN1CCOCC1
inactive: Potency [1] | Potency [2] | Potency [3] | Potency [4] | outcome [5] | Potency [20] | outcome [6] | outcome [8] | outcome [9] | outcome [10] | outcome [11] | outcome [12] | outcome [13] | outcome [14] | outcome [15] | outcome [16]

COc1cc(C(=O)OC(COCCC(C)C)CN2CCOCC2)cc(OC)c1OC (stereo unspecified)
inactive: Potency [1] | Potency [2] | Potency [3] | Potency [4] | outcome [5] | Potency [20] | outcome [6] | outcome [8] | outcome [9] | outcome [10] | outcome [11] | outcome [12] | outcome [14] | outcome [15] | outcome [16] | outcome [17] | Potency [19]

O=C(O)c1cc(C(=O)O)cc(C(=O)O)c1
inactive: Potency [1] | Potency [2] | Potency [3] | Potency [4] | outcome [5] | Potency [20] | outcome [7] | outcome [8] | outcome [9] | outcome [10] | outcome [11] | outcome [12] | outcome [13] | outcome [14] | outcome [15] | outcome [16] | outcome [17] | Potency [18] | Potency [19]

CCOC(=O)C1=NOC(c2ccccc2)(c2ccccc2)C1
inactive: Potency [1] | Potency [2] | Potency [3] | Potency [4] | outcome [5] | outcome [6] | outcome [7] | outcome [8] | outcome [9] | outcome [10] | outcome [11] | outcome [12] | outcome [14] | outcome [15] | outcome [17] | Potency [18] | Potency [19]

CC(C)C(=O)OC(=O)C(C)C
inactive: Potency [1] | Potency [2] | Potency [3] | Potency [4] | outcome [5] | Potency [20] | outcome [6] | outcome [8] | outcome [9] | outcome [10] | outcome [11] | outcome [12] | outcome [14] | outcome [15] | outcome [16] | outcome [17] | Potency [18] | Potency [19]

CCNS(=O)(=O)c1ccc(C)cc1
inactive: Potency [1] | Potency [2] | Potency [3] | Potency [4] | outcome [5] | Potency [20] | outcome [6] | outcome [9] | outcome [10] | outcome [11] | outcome [12] | outcome [13] | outcome [14] | outcome [15] | outcome [16] | outcome [17] | Potency [18]

CC1(C)[C@@H]2CC[C@@]1(C)[C@H](O)C2
inactive: Potency [1] | Potency [2] | Potency [3] | Potency [4] | outcome [5] | outcome [6] | outcome [7] | outcome [8] | outcome [9] | outcome [10] | outcome [11] | outcome [12] | outcome [13] | outcome [14] | outcome [15] | outcome [16] | outcome [17] | Potency [18] | Potency [19]

CN(C)CCN(C)CCN(C)C
inactive: Potency [1] | Potency [2] | Potency [3] | Potency [4] | outcome [5] | outcome [6] | outcome [7] | outcome [8] | outcome [9] | outcome [10] | outcome [11] | outcome [12] | outcome [13] | outcome [14] | outcome [15] | outcome [16] | outcome [17] | Potency [18] | Potency [19]

NC(=O)N[C@@H](CCC(=O)O)C(=O)O
inactive: Potency [1] | Potency [2] | Potency [3] | Potency [4] | outcome [5] | Potency [20] | outcome [6] | outcome [8] | outcome [9] | outcome [10] | outcome [11] | outcome [12] | outcome [13] | outcome [14] | outcome [15] | outcome [16] | outcome [17] | Potency [18] | Potency [19]

C=COC(=O)C(C)(CC)CCC(C)C (stereo unspecified)
inactive: Potency [1] | Potency [2] | Potency [3] | Potency [4] | outcome [5] | outcome [6] | outcome [7] | outcome [8] | outcome [9] | outcome [10] | outcome [11] | outcome [12] | outcome [13] | outcome [14] | outcome [15] | outcome [16] | outcome [17]

Nc1ccncc1N
inactive: Potency [1] | Potency [2] | Potency [3] | Potency [4] | outcome [5] | Potency [20] | outcome [6] | outcome [7] | outcome [9] | outcome [11] | outcome [12] | outcome [13] | outcome [14] | outcome [15] | outcome [16] | outcome [17] | Potency [18] | Potency [19]
